According to the supplement of paper PMC4466140:

B1: unnamed (peptide)
chain: RLPAPPPPPRRGPAP

Each binder was assayed against AgAbp1 (assay: SPOT peptide array binding signal intensity (averaged, normalized) (arbitrary units (background-subtracted, floor 0; scale differs between SH3 domains)); higher = stronger binding of the SH3 domain to the peptide).
Description: (§1)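 GST-tagged SH3 domains from S. cerevisiae (Sc), A. gossypii (Ag), C. albicans (Ca) and S. pombe (Sp) were incubated at 10 ug/ml overnight at 4 C on cellulose SPOT membranes carrying 292 synthetic 15-mer peptides mined from the S. cerevisiae proteome (cysteines replaced by serines). Binding was detected with anti-GST antibody, HRP secondary and chemiluminescence, quantified with Genespotter, and reported as normalized spot intensities averaged over biological replicates.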
With B1 the “SPOT peptide array binding signal intensity” value was 51.5.

Each binder was assayed against AgBbc1 in the same assay as above.
Description: as §1
With B1 the “SPOT peptide array binding signal intensity” value was 909.

What follows are binders tested against AgBem1-D1 in the same assay as above.
Description: as §1
With B1 the “SPOT peptide array binding signal intensity” value was 140.

Each binder was assayed against AgBzz1-D1 in the same assay as above.
Description: as §1
B1 was tested, and the “SPOT peptide array binding signal intensity” value was 624.

The binders below were run against AgBzz1-D2 in the same assay as above.
Description: as §1
For B1, the “SPOT peptide array binding signal intensity” value was 154.

Each binder was assayed against AgCyk3 in the same assay as above.
Description: as §1
B1 was tested, and the “SPOT peptide array binding signal intensity” value was 3.

Each binder was assayed against AgFus1 in the same assay as above.
Description: as §1
In the case of B1, the “SPOT peptide array binding signal intensity” value is reported as 6.

These binders were tested against AgHof1 in the same assay as above.
Description: as §1
For B1, the “SPOT peptide array binding signal intensity” value was 112.

The binders below were run against AgHse1 in the same assay as above.
Description: as §1
B1 was tested, and the “SPOT peptide array binding signal intensity” value was 28.5.

These binders were tested against AgLsb1 in the same assay as above.
Description: as §1
In the case of B1, the “SPOT peptide array binding signal intensity” value is reported as 5.25.

Each binder was assayed against AgLsb4 in the same assay as above.
Description: as §1
With B1 the “SPOT peptide array binding signal intensity” value was 412.

What follows are binders tested against AgMyo5 in the same assay as above.
Description: as §1
For B1, the “SPOT peptide array binding signal intensity” value was 550.

These binders were tested against AgNbp2 in the same assay as above.
Description: as §1
B1 was tested, and the “SPOT peptide array binding signal intensity” value was 7.5.

What follows are binders tested against AgRvs167 in the same assay as above.
Description: as §1
B1 was tested, and the “SPOT peptide array binding signal intensity” value was 123.

These binders were tested against AgSho1 in the same assay as above.
Description: as §1
For B1, the “SPOT peptide array binding signal intensity” value was 4.

What follows are binders tested against AgSla1-D1-D2 in the same assay as above.
Description: as §1
B1 was tested, and the “SPOT peptide array binding signal intensity” value was 5.

Each binder was assayed against AgSla1-D3 in the same assay as above.
Description: as §1
With B1 the “SPOT peptide array binding signal intensity” value was 10.

These binders were tested against CaAbp1-D1 in the same assay as above.
Description: as §1
B1 was tested, and the “SPOT peptide array binding signal intensity” value was 150.

Each binder was assayed against CaAbp1-D2 in the same assay as above.
Description: as §1
For B1, the “SPOT peptide array binding signal intensity” value was 17.

The binders below were run against CaBbc1 in the same assay as above.
Description: as §1
In the case of B1, the “SPOT peptide array binding signal intensity” value is reported as 770.

These binders were tested against CaBem1-D1 in the same assay as above.
Description: as §1
For B1, the “SPOT peptide array binding signal intensity” value was 1820.

What follows are binders tested against CaBzz1-D1 in the same assay as above.
Description: as §1
With B1 the “SPOT peptide array binding signal intensity” value was 3030.

Each binder was assayed against CaBzz1-D2 in the same assay as above.
Description: as §1
For B1, the “SPOT peptide array binding signal intensity” value was 1540.

The binders below were run against CaCyk3 in the same assay as above.
Description: as §1
For B1, the “SPOT peptide array binding signal intensity” value was 326.

What follows are binders tested against CaFus1 in the same assay as above.
Description: as §1
With B1 the “SPOT peptide array binding signal intensity” value was 26.5.

These binders were tested against CaHof1 in the same assay as above.
Description: as §1
With B1 the “SPOT peptide array binding signal intensity” value was 39.

The binders below were run against CaHse1 in the same assay as above.
Description: as §1
For B1, the “SPOT peptide array binding signal intensity” value was 5.25.

Each binder was assayed against CaLsb1 in the same assay as above.
Description: as §1
With B1 the “SPOT peptide array binding signal intensity” value was at most 0.

Each binder was assayed against CaLsb4 in the same assay as above.
Description: as §1
With B1 the “SPOT peptide array binding signal intensity” value was 560.

The binders below were run against CaMyo5 in the same assay as above.
Description: as §1
For B1, the “SPOT peptide array binding signal intensity” value was 19.5.

What follows are binders tested against CaNbp2 in the same assay as above.
Description: as §1
B1 was tested, and the “SPOT peptide array binding signal intensity” value was 63.5.

The binders below were run against CaRvs167 in the same assay as above.
Description: as §1
For B1, the “SPOT peptide array binding signal intensity” value was 223.

The binders below were run against CaRvs167-3 in the same assay as above.
Description: as §1
With B1 the “SPOT peptide array binding signal intensity” value was 9.25.

These binders were tested against CaSho1 in the same assay as above.
Description: as §1
For B1, the “SPOT peptide array binding signal intensity” value was 11.

What follows are binders tested against CaSla1-D1-D2 in the same assay as above.
Description: as §1
In the case of B1, the “SPOT peptide array binding signal intensity” value is reported as 2140.

These binders were tested against CaSla1-D3 in the same assay as above.
Description: as §1
With B1 the “SPOT peptide array binding signal intensity” value was 20.2.

These binders were tested against ScAbp1 in the same assay as above.
Description: as §1
With B1 the “SPOT peptide array binding signal intensity” value was 53.
